In PubChem BioAssay (NCATS):
Several values for one entry are separate records, joined by “and”; a condition that tells them apart may be missing. Equal entries are not always repeated. Results filed as inconclusive are left out. Activity calls are given as the source filed them. Unless noted, the call rests on the fitted dose curve; in most records, active means well fitted curve in the direction sought with a large enough effect; inconclusive means small, poorly fitted or top-dose-only effect, or another doubt; inactive means no such curve, though single readings can be large; an effect the other way counts as inactive or inconclusive.

Key:
[1] = qHTS Assay for Lipid Storage Modulators (AID 1519; calls by dose curve; on activity change, negative = inhibition: on the % scale 0 is the no-effect control and ±100 the full control effect); conditions: Drosophila S3 cells, BODIPY lipid droplet/cell ratio, laser cytometry, cells loaded with oleic acid
Summary of the method: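 Cells seeded at 5,000 per well were treated with compounds over a concentration series and loaded with oleic acid (400 uM, as added). Lipid droplet fluorescence (488 nm excitation, 500-530 nm channel) was read by laser-scanning cytometry and normalized to 20 uM Triacsin C.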

[2] = molecular target: DNA repair nuclease/redox regulator APEX1 (Homo sapiens) (UniProt P27695); test: qHTS Validation Assay for Inhibitors of the Human Apurinic/apyrimidinic Endonuclease 1 (APE1) (AID 1705;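 further: TAMRA fluorescence gain over two minutes as APE1 cuts a quenched THF abasic duplex; on the % scale 0 is the no-effect control and ±100 the full control effect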); conditions: purified APE1 endonuclease activity, fluorescence, titration; series mostly up to 57.1 µM
Sequence of DNA repair nuclease/redox regulator APEX1 (Homo sapiens) (P27695 whole entry, looked up): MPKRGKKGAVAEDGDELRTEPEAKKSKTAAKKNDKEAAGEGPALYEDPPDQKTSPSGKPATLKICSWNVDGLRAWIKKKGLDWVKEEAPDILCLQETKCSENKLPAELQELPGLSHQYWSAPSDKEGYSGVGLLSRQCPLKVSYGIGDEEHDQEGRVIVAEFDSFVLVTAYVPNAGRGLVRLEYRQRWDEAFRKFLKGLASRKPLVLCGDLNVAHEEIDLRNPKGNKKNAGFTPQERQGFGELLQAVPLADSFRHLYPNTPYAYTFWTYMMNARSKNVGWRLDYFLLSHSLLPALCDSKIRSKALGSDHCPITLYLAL
Summary of the method: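 qHTS, 1536-well. APE1 + cpd 15 min RT → 50 nM TAMRA/BHQ-2 THF-abasic dsDNA substrate → kinetic fluorescence, 3 reads/60 s; delta(read3−read1) = reaction progress. No-enzyme buffer = negative control.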

[3] = Counterscreen for APE1 Inhibitors: Fluorescent Dye Displacement Validation Assay (AID 1707); conditions: fluorescent dye displacement from DNA; series mostly up to 57.1 µM;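 further: plate controls were ThO with dsDNA and no compound for no effect and ThO without dsDNA for full effect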
Summary of the method: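 Assay buffer: Tris-HCl pH7.5 with 50mM NaCl, 2 mM MgCl2, 0.01% Tween-20. Dye 250 nM, duplex 50 nM final. Readout: decrease in ThO endpoint fluorescence, 480 nm excitation, 540 nm emission.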

[4] = molecular target: Endonuclease 4 (Escherichia coli (strain K12)) (UniProt P0A6C1); test: Counterscreen for APE1 Inhibitors: qHTS Validation Assay for Inhibitors of Endonuclease IV (AID 1708); further: on the % scale 0 is the no-effect control and ±100 the full control effect; conditions: E. coli endonuclease IV, DNA cleavage fluorescence; series mostly up to 57.1 µM
Summary of the method: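 qHTS concentration-response format; LOPAC1280 tested under APE1-screen conditions. 2 nM enzyme, 15 min compound preincubation at RT, then 50 nM TAMRA/BHQ-2 abasic substrate; kinetic fluorescence read, three reads at 60 s intervals.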

[5] = qHTS for differential inhibitors of proliferation of Plasmodium falciparum line 3D7 (AID 1876); further: potency means the concentration at half of the fitted maximal effect; conditions: P. falciparum 3D7 proliferation inhibition; series mostly up to 28.7 µM
[6] = qHTS for differential inhibitors of proliferation of Plasmodium falciparum line D10 (AID 1877); conditions: series mostly up to 28.7 µM;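 further: parasites grown with compound for 72 h before DNA staining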; further: potency means the concentration at half of the fitted maximal effect;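 on activity change, negative = inhibition: plate controls were vehicle wells for no effect and reference inhibitor wells for full effect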
[7] = qHTS for differential inhibitors of proliferation of Plasmodium falciparum line W2 (AID 1883); conditions: Potency: Plasmodium falciparum W2 proliferation inhibition; series mostly up to 28.7 µM;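 further: parasites grown with compound for 72 h before lysis and staining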; further: potency means the concentration at half of the fitted maximal effect;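 on activity change, negative = inhibition: 0% = vehicle wells and -100% = control inhibitor wells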
[8] = qHTS for differential inhibitors of proliferation of Plasmodium falciparum line 7G8 (AID 1815); conditions: Plasmodium falciparum 7G8 proliferation inhibition; series mostly up to 28.7 µM;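 further: parasite growth measured after three days of incubation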; further: potency means the concentration at half of the fitted maximal effect;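 on activity change, negative = inhibition: plate controls were vehicle wells for no effect and reference inhibitor wells for full effect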
[9] = qHTS for differential inhibitors of proliferation of Plasmodium falciparum line GB4 (AID 1816); conditions: Potency: Plasmodium falciparum GB4 proliferation inhibition; series mostly up to 28.7 µM;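 further: parasite growth measured after 72 h incubation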; further: potency means the concentration at half of the fitted maximal effect;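 on activity change, negative = inhibition: 0% = vehicle DMSO and -100% = reference inhibitor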
[10] = qHTS for differential inhibitors of proliferation of Plasmodium falciparum line Dd2 (AID 1882); conditions: Potency: Plasmodium falciparum Dd2 proliferation inhibition; series mostly up to 28.7 µM; further: nearly all actives have a fitted effect of over 65% in size; further: potency means the concentration at half of the fitted maximal effect;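 on activity change, negative = inhibition: plate controls were DMSO vehicle for no effect and 0.29 µM artemisinin for full effect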
Summary of the method: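 Dd2-infected erythrocytes (0.3% parasitemia, 2.5% hematocrit final) incubated with compound 72 h at 37 C, 5% CO2; lysed with saponin/Triton buffer containing SYBR Green I, incubated overnight in the dark, then read by fluorescence (485/535 nm). Normalized to 0.29 uM artemisinin and DMSO.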

[11] = measured here: cell count channel max response
[12] = measured here: lipid channel max response

CC(=O)Oc1cc(C(C)C)c(OCCN(C)C)cc1C
inactive: activity change, negative = inhibition ([1]; at 25.7 µM (top of the series)) -0.785% | Potency [2] | outcome [3] | Potency [4] | Potency [5] | Potency [6]
-5.49%: max response [1, 12]
-9.94%: max response [1, 11]
active: Potency [7] 7.94 µM

CCNC(=O)N1CCN(CCCC(c2ccc(F)cc2)c2ccc(F)cc2)CC1
inactive: activity change, negative = inhibition ([1]; at 57.5 µM (top of the series)) -0.161% | Potency [2] | outcome [3]
active: Potency [8] 1.58 µM | Potency [9] 1.12 µM | Potency [5] 0.891 µM | Potency [6] 2.51 µM | Potency [10] 3.16 µM | Potency [7] 0.282 µM
-45.7%: max response [1, 11]
-48.7%: max response [1, 12]

C#CCN(C)CCCOc1ccc(Cl)cc1Cl
active: Potency [7] 11.2 µM
-6.58%: max response [1, 11]
-5.76%: max response [1, 12]
inactive: activity change, negative = inhibition ([1]; at 25.7 µM (top of the series)) -0.841% | Potency [2] | outcome [3] | Potency [5] | Potency [6] | Potency [10]

CCN(CC)CCNC(=O)c1ccc(NC(C)=O)cc1
inactive: activity change, negative = inhibition ([1]; at 57.5 µM (top of the series)) 5.92% and 1.04% | Potency [2] | outcome [3] | Potency [4] | Potency [8] | Potency [9] | Potency [5] | Potency [6] | Potency [10] | Potency [7]
-2.69% and -11.3%: max response [1, 11]
6.2% and -12.1%: max response [1, 12]

COCC(=O)O[C@]1(CCN(C)CCCc2nc3ccccc3[nH]2)CCc2cc(F)ccc2[C@@H]1C(C)C
-16.1%: max response [1, 12]
active: Potency [8] 2.24 µM | Potency [9] 0.141 µM | Potency [5] 3.16 µM | Potency [6] 8.91 µM | Potency [10] 1.26 µM | Potency [7] 0.501 µM
inactive: activity change, negative = inhibition ([1]; at 57.5 µM (top of the series)) -12.5% | Potency [2]
-3.1%: max response [1, 11]

Nc1c2c(nc3ccccc13)CCCC2O (stereo not given)
13.3% and -15.3%: max response [1, 12]
inactive: activity change, negative = inhibition ([1]; at 57.5 µM (top of the series)) 0.679% and 0.738% | Potency [2] | outcome [3] | Potency [8] | Potency [6] | Potency [10]
14.7% and -14.6%: max response [1, 11]

Cc1nc2sccn2c(=O)c1CCN1CCC(=C(c2ccc(F)cc2)c2ccc(F)cc2)CC1
active: Potency [8] 7.08 µM | Potency [9] 10 µM | Potency [5] 11.2 µM | Potency [6] 10 µM | Potency [10] 7.94 µM | Potency [7] 10 µM
25.6%: max response [1, 12]
inactive: activity change, negative = inhibition ([1]; at 57.5 µM (top of the series)) -1.04% | Potency [2] | outcome [3] | Potency [4]
26.4%: max response [1, 11]

C=CCc1ccccc1OCC(O)CNC(C)C (stereo not given)
12.4%: max response [1, 12]
inactive: activity change, negative = inhibition ([1]; at 57.5 µM (top of the series)) 0.138% | Potency [2] | outcome [3] | Potency [4]
active: Potency [8] 3.55 µM | Potency [9] 1.58 µM | Potency [5] 10 µM | Potency [6] 12.6 µM | Potency [10] 8.91 µM | Potency [7] 2.24 µM
11.7%: max response [1, 11]

C[C@]12CCC(=O)C=C1CC[C@@H]1[C@@H]2CC[C@@]2(C)[C@H]1CC[C@]2(O)C(=O)CO
inactive: activity change, negative = inhibition ([1]; at 57.5 µM (top of the series)) -0.711% | Potency [2] | Potency [4] | Potency [10]
12.1%: max response [1, 12]
15.6%: max response [1, 11]

COC(=O)C1=C(C)NC(C)=C(C(=O)OCCN(C)Cc2ccccc2)C1c1cccc([N+](=O)[O-])c1 (stereo not given)
inactive: Potency [2] | outcome [3]

CN(C)C(=O)Oc1cccc([N+](C)(C)C)c1
inactive: Potency [2] | outcome [3] | Potency [4] | Potency [8] | Potency [9] | Potency [5] | Potency [6] | Potency [10] | Potency [7]

C[N+](C)(C)CCCCCCCCCC[N+](C)(C)C
inactive: activity change, negative = inhibition ([1]; at 25.7 µM (top of the series)) -3.64% | outcome [3] | Potency [4]
-13.2%: max response [1, 11]
-14.8%: max response [1, 12]

C[C@]12C=CC(=O)C=C1CC[C@H]1[C@@H]3C[C@@H](O)[C@](O)(C(=O)CO)[C@@]3(C)C[C@H](O)[C@@]12F
inactive: Potency [2] | outcome [3] | Potency [4] | Potency [8] | Potency [9] | Potency [5] | Potency [6] | Potency [10] | Potency [7]

CCc1cccc(N(C)C(N)=Nc2cccc3ccccc23)c1
inactive: Potency [2] | outcome [3] | Potency [4]
active: Potency [8] 3.16 µM | Potency [9] 10 µM | Potency [5] 12.6 µM | Potency [6] 14.1 µM | Potency [7] 0.631 µM

CN1CCN(CC(=O)N2c3ccccc3C(=O)Nc3cccnc32)CC1
inactive: activity change, negative = inhibition ([1]; at 25.7 µM (top of the series)) 1.33% | activity change, negative = inhibition ([1]; at 57.5 µM (top of the series)) 2.91% and 6.38% and 1.02% | Potency [2] | outcome [3] | Potency [4] | Potency [8] | Potency [9] | Potency [5] | Potency [10] | Potency [7]

C[C@]12CCC(=O)C=C1CC[C@@H]1[C@@H]2C(=O)C[C@@]2(C)[C@H]1CC[C@]2(O)C(=O)CO
inactive: Potency [2] | outcome [3] | Potency [4] | Potency [8] | Potency [9] | Potency [5] | Potency [6] | Potency [10]

COC(=O)[C@@H](N)Cc1ccc(O)c(O)c1
active: Potency [9] 14.1 µM
inactive: Potency [2] | outcome [3] | Potency [4] | Potency [10]

CN(C)CC[C@@H](c1ccc(Br)cc1)c1ccccn1
inactive: Potency [2] | outcome [3] | Potency [4] | Potency [6]
active: Potency [7] 1 µM

Cc1ccc(=O)n(-c2ccccc2)c1
inactive: Potency [2] | outcome [3] | Potency [4] | Potency [8] | Potency [9] | Potency [5] | Potency [6] | Potency [10] | Potency [7]

O=C(CCCN1CCC(O)(c2cccc(C(F)(F)F)c2)CC1)c1ccc(F)cc1
active: Potency [8] 3.55 µM | Potency [9] 3.16 µM | Potency [5] 3.55 µM | Potency [6] 12.6 µM | Potency [10] 3.98 µM | Potency [7] 2.24 µM
inactive: Potency [2] | outcome [3] | Potency [4]

C[N+](C)(C)CCOC(=O)CCC(=O)OCC[N+](C)(C)C
inactive: Potency [2] | outcome [3] | Potency [4] | Potency [8] | Potency [9] | Potency [5] | Potency [6] | Potency [10] | Potency [7]

CN(C(=O)CCCOc1ccc2[nH]c(=O)ccc2c1)C1CCCCC1
active: Potency [8] 7.08 µM | Potency [7] 14.1 µM
inactive: Potency [2] | outcome [3] | Potency [4]

CCCN1C[C@H](CSC)C[C@@H]2c3cccc4[nH]cc(c34)C[C@H]21
inactive: Potency [2] | outcome [3] | Potency [4]
active: Potency [8] 11.2 µM | Potency [9] 5.62 µM | Potency [5] 11.2 µM | Potency [6] 11.2 µM | Potency [7] 4.47 µM
